Compound activity deposited in PubChem by National Center for Advancing Translational Sciences (NCATS).
Cycloheximide cs: Cycloheximide Counterscreen for Small Molecule Inhibitors of Shiga Toxin. AID 2314, 2010. max response, %. 12% of 300,000 active. cell reporter, cycloheximide protein synthesis inhibition counterscreen; in the data active = max response mostly above about 13%, no sharp cut-off; inactive = mostly below about 14%; note: read at 38.3 µM for the half of the compounds with a filed dose; 0% is about no effect
NS1 inh: qHTS Assay for Inhibitors of Influenza NS1 Protein Function. Potency, µM (series often up to 46.1 µM), inactives show at the top dose activity, positive = more growth. 0.4% of 270,000 active. AID 2326, 2010; calls by dose curve; note: potency is the fitted concentration of half-maximal effect; actives are rising curves; nearly all actives have a fitted effect of over 50% in size
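Recovery from NS1-induced slow growth read by OD600 in budding yeast switched to galactose assay medium (pH 6.0, -URA) at 1:100 dilution. Compound 23 nl per well; the matching strain lacking NS1 serves as control.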
Pf growth 48h: Primary qHTS for delayed death inhibitors of the malarial parasite plastid, 48 hour incubation; Potency, µM (top dose mostly 28.7 µM), inactives show top-dose activity change, negative = inhibition, most hits filed as inhibitors; P. falciparum luciferase growth in erythrocytes, 48 h; 5.9% of 310,000 active; AID 504832, 2011; note: potency is the fitted concentration of half-maximal effect; % is set by controls: 0 for no effect and ±100 for the full control effect
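Firefly luciferase activity from engineered P. falciparum reports growth; inhibitors lower the luminescent signal. Cultures contained 2% hematocrit erythrocytes at 0.1% final parasitemia.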
Pf growth 96h: Primary qHTS for delayed death inhibitors of the malarial parasite plastid, 96 hour incubation | P. falciparum luciferase reporter growth, 96 h | Potency, µM (series often up to 28.7 µM), for the others: at the highest dose activity change, negative = inhibition, usual class: inhibitors | 6.9% of 320,000 active | AID 504834, 2011; note: potency is the fitted concentration of half-maximal effect; % is set by controls: 0 for no effect and ±100 for the full control effect
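Readout is luminescence from an integrated firefly luciferase in P. falciparum. Red cells, 2% hematocrit and 0.05% parasitemia final, were cultured with compound through two parasite generations (96 hours) at 37 C, 5% CO2.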
Shiga toxin inh: A qHTS for Small Molecule Inhibitors of Shiga Toxin. AID 2315, 2010. 9.2% of 290,000 active. inhibition, % at 38.7 µM. Vero cells, Shiga toxin protein synthesis inhibition reporter; in the data active = inhibition mostly above about 28%, no sharp cut-off; inactive = mostly below about 43%; note: 0% is about no effect
An asterisk follows results filed as active; ? = inconclusive; / = no result given; + = active, no number; [ ] = dose if it differs, or a comment. The list is not random: actives were taken first. Their share in the collection is about 21%. Unless noted, calls come from the whole dose curve; as a rule, active = well fitted inhibition curve with a large enough effect; inconclusive = small, poorly fitted or top-dose-only effect, or another doubt; inactive = no such curve, though single readings can be large or run the other way.

SMILES	Cycloheximide cs	NS1 inh	Pf growth 48h	Pf growth 96h	Shiga toxin inh
Cc1sc(NC(=S)NC(=O)c2ccco2)c(C(N)=O)c1C	25.9*	/	0.0%	?	93.4*
CCOc1ccc(OCCC(=O)N(CCCOC)c2c(N)n(Cc3ccccc3)c(=O)[nH]c2=O)cc1	/	/	?	0.5%	/
c1ccc(C2(Cn3ccc4ccccc43)OCCO2)cc1	-2.0	-9.7%	13.1µM*	?	-3.7
Cc1nn(-c2ccccc2)c(Cl)c1/C=N/NS(=O)(=O)c1ccc(Br)cc1	-2.7	18.7%	3.1%	2.2%	15.1
Cc1cc(C(=O)N/N=C/c2c(C)nn(-c3ccccc3)c2C)n[nH]1	17.6*	-0.4%	-10.5%	?	55.4*
COc1ccccc1-n1cc(C(=O)c2cc(Cl)ccc2O)cc(C#N)c1=O	-3.1	/	?	?	38.5
Cc1cc(/C=C2/C(=O)N(C)C(=S)N2C)ccc1N1CCCC1	32.0*	2.0%	-10.8%	21.1%	93.1*
Cc1cccc(C)c1OCc1cc(C(=O)NCC2CCCCC2)no1	-3.4	3.1%	7.8%	21.5%	-5.1
Cc1c(C(=O)NNC(=S)Nc2cccc(Cl)c2)nnn1-c1ccccc1	57.3*	-12.1%	23.2%	19.7%	+
Cc1ccc(N(CC(=O)NC(C)(C)C)C(=O)CNC(=O)c2cccs2)cc1	0.4	1.6%	7.38µM*	6.2%	15.1
COc1ccc(N(C)S(=O)(=O)c2cccc(C(=O)Nc3ccc(OC)nc3)c2)cc1	-1.8	-38.2%	-39.3%	?	-1.4
Cc1c(/C(Cc2ccccc2)=N/O)c2ccccc2n1C	-3.3	3.7%	?	10.4µM*	-9.0
CCOC(=O)C(=O)Nc1ccc(Oc2ccccc2)cc1	2.9	-42.6%	15.2%	11.6%	1.1
CCN(CC)S(=O)(=O)c1ccc(F)c(C(=O)OC2CC(C)OC2=O)c1 (stereo not drawn)	-5.7	8.4%	8.5%	15.2%	-15.8
CCC(=O)N1c2ccc(S(=O)(=O)NCCc3ccc(OC)c(OC)c3)cc2CC1C (stereo not drawn)	-10.8	-17.8%	-6.2%	12.0%	-3.8
COc1ccccc1C(=O)NCCc1c(C)[nH]c2c(C)ccc(F)c12	-4.4	/	19.0%	-2.5%	3.5
O=C1CN(C(=O)c2ccc3nc(Cc4cccc(Cl)c4)oc3c2)CCN1	-1.3	6.0%	6.8%	?	-15.3
COCCNC(=O)c1c(N)sc2c1CCCC2	-3.5	9.1%	9.28µM*	?	-17.7
O=C(/C=C/c1ccccc1[N+](=O)[O-])c1ccc(F)cc1	13.7	6.4%	?	-3.2%[5.75 µM]	29.3
CCOc1ccc(CCNc2nc3ccccc3n3c(C)nnc23)cc1OCC	-2.6	0.7%	5.22µM*	16.1%	-3.1
CCOC(=O)C1CCN(C(=O)c2ccc(OC3CCN(C(=O)COC)CC3)cc2)CC1	10.7*	9.9%	5.7%	20.9%	28.2
O=C(NC(=S)Nc1ccccn1)c1ccc([N+](=O)[O-])cc1	51.1*	1.0%	74.3%	?	198.8*
CCN1CCc2c(sc(NC(=O)Nc3ccc(Cl)c(Cl)c3)c2C(N)=O)C1	-5.1	-28.4%	11.7µM*	27.4%	-6.0
Cc1cccc(NC(=O)c2nc[nH]c2C(=O)Nc2cccc(C)c2)c1	0.2	/	-21.9%	87.9%	-10.9
CCOC(=O)c1sc(NC(=O)CCn2nnc3ccccc32)c(C(=O)OCC)c1C	/	-39.2%	/	/	/
SMILES	Cycloheximide cs	NS1 inh	Pf growth 48h	Pf growth 96h	Shiga toxin inh
O=C(Nc1cccc(-c2nc3cc(Cl)ccc3o2)c1)C1CCCO1 (stereo not drawn)	13.9*	-36.9%	177.5%	/	47.4
COc1ccccc1N1CCN(Cc2cc(=O)c(OCC(=O)NC(C)C)co2)CC1	1.9	-1.5%	3.0%	?	-3.5
COc1ccc(CNC(=O)CN(C(=O)Cn2nnc(-c3ccccc3F)n2)c2ccc(C)cc2)cc1	8.9	-2.0%	?	?	2.5
Cc1csc(NC(=O)c2cccnc2)n1	9.5	-16.8%	87.6%	276.4%	19.7
Cc1nc2ccccc2c2oc(C(=O)N3CCCC(C)C3)cc12 (stereo not drawn)	14.8*	-22.3%	-3.9%	28.3%	12.8
COC(=O)c1c(C)[nH]c(C)c1C(C)=O	1.2	0.2%	33.3%	61.5%	-9.3
Cc1ccc(NC(=O)c2cc(-c3cc(Cl)ccc3O)n[nH]2)cc1C	-5.3	3.7%	1.85µM*	1.65µM*	-5.7
CC(C)Oc1ccc(C2CC(=O)N(C)C2=O)cc1 (stereo not drawn)	-2.9	5.4%	37.8%	270.2%	22.6
CC1=C(C(=O)OC(C)(C)C)C(c2cccs2)NC(=O)N1 (stereo not drawn)	2.9	14.2%	5.7%	0.5%	0.7
CC(C)n1nnnc1-c1ccc(Cl)cc1	-6.9	/	-8.8%	29.7%	8.1
CCN(C=NC1=NN(c2cccc(C(F)(F)F)c2)CC1)CC	37.1*	-13.9%	-2.1%	-4.7%	66.2
Cn1c(SCc2cccc(Br)c2)nnc1-c1ccccn1	22.4*	-40.0%	-4.4%	-11.6%	49.9*
CCOC(=O)N1CC=C2C(C#N)=C(N)C(C#N)(C#N)[C@H](c3ccc(OCC)c(OCC)c3)[C@H]2C1	0.9	4.9%	5.22µM*	7.7%	22.6
COc1ccccc1N1CCN(C(=O)c2cc(-c3cccs3)on2)CC1	6.9	6.1%	-11.3%	2.9%	22.8
O=C1OCC2=C1C(c1ccc(F)cc1)c1cc3c(cc1N2)OCO3 (stereo not drawn)	-4.7	/	8.1%	32.5%	-7.0
CCCc1cc2c(=O)n(NC(=O)c3nn(C)cc3[N+](=O)[O-])c(C)nc2s1	-2.2	15.6%	4.6%	18.9%	-2.5
CC(C)(C)c1ccc(COn2c(=O)c(-c3ccco3)[n+]([O-])c3ccccc32)cc1	18.9*	0.8%	/	-27.7%	5.2
C=CCn1c(N)cc(=O)nc1SCC(=O)Nc1ccc(C(=O)OCC)cc1	-4.4	10.9%	8.1%	-17.8%	-2.0
O=[N+]([O-])c1cccc(-c2nnc(-c3ccccc3F)o2)c1	29.6*	-12.4%	113.6%	?	21.8*
O=C(Nc1cccc2ccccc12)NC1CCCCC1	1.2	2.5%	45.2%	0.828µM*	-5.2
CCCCn1c(N)c(N(CC(C)C)C(=O)CCS(=O)(=O)c2ccc(C)cc2)c(=O)[nH]c1=O	/	/	-15.4%	0.4%	/
CCCCN(C(=O)CSc1nnc(-c2ccc(Cl)cc2)o1)c1c(N)n(CC(C)C)c(=O)[nH]c1=O	/	/	13.1µM*	?	/
COc1ccc(OC)c(C2=NOC(C(=O)N3CCCc4ccccc43)C2)c1 (stereo not drawn)	55.6*	-116.9%	4.9%	/	84.4*
COc1cccc(C(=O)Nc2nc(-c3ccncc3)cs2)c1	6.4	/	30.1%	-24.0%	30.8
Cn1c(=O)[nH]c(=O)c2c1nc(N1CCCCC1)n2CC(O)COc1ccc([N+](=O)[O-])cc1 (stereo not drawn)	-1.6	1.1%	-12.2%	9.28µM*	45.3
CC1Sc2ccc(S(=O)(=O)N3CCC(C(=O)NCc4ccc(Cl)cc4)CC3)cc2NC1=O (stereo not drawn)	1.0	-2.4%	10.4µM*	15.4%	9.9
